# Columns and labels:
# Test in all cases: PBM binding z-score (relative to random genomic background probes); higher = stronger binding; sequences stand for … in GC…GCGATTGACAGCGTAGAATGAAGG
# [1] = test system: RARb homodimer (NR concentration 270 nM)
# Method in brief: (§1)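 Random background probes are the reference for binding z-scores. These scores derive from regression-normalized fluorescence on custom Agilent 4×180K protein-binding microarrays incubated 1 h with ligand-free nuclear receptor dimers. Binding was detected with antibodies against each partner (one per run).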
# [2] = test system: RARg:RXRa (NR concentration 270 nM, RXRa partner concentration 90 nM)
# Method in brief: as §1
# [3] = test system: RARg homodimer (NR concentration 270 nM)
# Method in brief: as §1
# [4] = test system: RXRa DBDmut IVT, anti-RXR (DBD mutation: RXRa K156A/R161A, NR concentration 90 nM)
# Method in brief: as §1
# [5] = test system: RXRa homodimer (NR concentration 180 nM)
# Method in brief: as §1
# [6] = test system: THRa:RXRa (NR concentration 90 nM, RXRa partner concentration 90 nM)
# Method in brief: as §1
# [7] = test system: THRa homodimer (NR concentration 90 nM)
# Method in brief: as §1
# [8] = test system: VDR homodimer (NR concentration 270 nM)
# Method in brief: as §1
Sequence,PBM binding z-score [1],PBM binding z-score [2],PBM binding z-score [3],PBM binding z-score [4],PBM binding z-score [5],PBM binding z-score [6],PBM binding z-score [7],PBM binding z-score [8]
CCTACTGGGCCAAAAAGGACATTGATGCCGATAA,0.641,0.266,0.586,-0.359,-0.202,0.101,-0.447,0.158
GAGACAGGGTCAGCTAGAGGCCAGAGTATGGAAA,3.05,6.57,4.77,1.03,4.3,3.06,0.161,0.581
GGACCGAGGGCAAGTTGATAGCAGAGTTTGATGG,1.43,1.78,2.07,2.06,0.783,0.968,-0.0674,1.67
ATATGTAGGTGAGCTGGGGTCATTCAGACTAGGC,3.97,4.01,2.84,1.57,5.56,5.14,3.37,4.43
TCGAGTAGGCTACCAATGGGGCATTCAGCTTTCT,-0.245,-0.505,-0.706,-0.0858,-0.356,-0.828,-0.931,-0.898
ATCTCTAGGTAAAGATAGTTGAGTGAATGCAAAT,-0.216,0.504,0.43,0.115,0.0675,0.495,0.0736,0.275
AGTCAAAGTTCACTAGGTAACGAAAGATTCAGCT,3.45,4.86,5.55,3.95,3.92,1.85,0.1,3.69
CCTGCTAGGTCATGGTCGGCTAATCTACAGTATG,2.46,3.92,4.63,1.75,2.82,3.01,1.29,0.379
GATAGAGGGTCAAGGCCAGAGTACGCGTATTGAT,3.47,4.81,4.67,1.49,4.38,2.65,0.388,1.59
ATATGTAGGTTAAGGGCCATTCAGGTTGGTTCGC,1.36,0.896,1.04,0.622,1.21,1.17,0.32,1.15
CATTACGGGTCACTGACAGGTTATAGCATTTGGA,3.58,5.97,4.78,2.24,5.7,3.2,0.716,1.4
ACTATTAGCTGACTTAGGGCAACCGATACGACGC,0.665,0.504,0.628,0.619,0.197,0.454,0.576,-0.00444
AGTTAAAGTTCAGGACGAGGTAACGTAAAGCACG,3.04,4.5,4.39,3.27,2.72,3.85,1.96,2.43
TCTCGGAAGACACGAAGGTCAGAGCTTTCCAGAG,3.02,1.39,1.67,0.484,1.61,1.09,-0.118,0.195
TCATATAGCTAAAAGGTGAAAGTCGGTGTGGTAA,1.42,0.817,0.551,0.962,1.4,0.958,0.0793,-0.201
GCATATAGGTAATACAAGGTGAAAGTACGATTGT,0.886,0.699,0.793,0.0522,0.99,4.29,0.806,0.163
GGAACAAGGGCAAAGTTGATAGCATCTGTCGACG,1.5,1.92,1.83,1.5,1.27,0.979,-0.125,0.766
CGTCGAAGGTCAGAGAGGTCAGTGAATGCCGAGT,5.14,6.51,7.29,2.6,5.68,3.85,1.32,5.14
TATACAGGGTCCAAGGCCAGAGTACGAATGTCGA,1.18,0.986,1.15,1.17,0.823,0.402,0.398,2.03

Sequence,PBM binding z-score [1],PBM binding z-score [2],PBM binding z-score [3],PBM binding z-score [4],PBM binding z-score [5],PBM binding z-score [6],PBM binding z-score [7],PBM binding z-score [8]
TTACCACGGTGAAAGGTCGTTGATGCACGCCTTG,1.77,2.34,1.01,0.51,3.04,1.69,0.129,1.53
TCAGACACGTGAAGGTAACTCAGGTACGCAGTCG,0.104,0.176,0.219,1.06,0.661,1.21,-0.125,0.218
ATCTCTCGGTAAAGATAGTTCAGTGAATGCAAAT,1.07,0.757,0.753,-0.259,0.154,0.376,0.031,0.334
CCGACTGGGGCAGAAAGGTTACCGTACCATCCGG,2.49,1.52,1.28,-0.805,1.84,1.18,-0.556,-0.155
ACCCGGAGGACAAAGGTCAGAGCTACGCCAGTGA,4.67,6.15,5.22,0.737,4.97,3.4,0.681,1.24
TCATATAGGAAAAAGGTGAAAGTCGGTGTGGTAA,1.66,0.803,0.339,1.88,1.5,1.11,0.221,0.152
TCTGCTAGGTCAGTTAGTCAGCTAACGAGCTGCC,1.99,2.4,3.3,0.561,0.813,0.906,-0.364,-0.726
AGAACGAGGGCAATTAGTTGATAGCACGGGTGGC,1.14,1.37,1.89,2.01,0.935,0.962,-0.172,1.41
GCAGACAGGGGAAACGCAGGTAACTCAGGGTGGC,-0.497,-0.368,-0.487,-0.47,-0.164,0.986,-0.308,-0.688
AGTCAAGGTTCAGGACGAGGTAACGTAAAGCACG,1.55,3.45,2.41,2.61,2.19,3.55,1.75,2.25
CTACCAAGGGGAACAAGGTCGTTGATTACTATTC,1.09,0.406,0.334,0.885,0.759,1.76,1,2
TGTCAAAGTTCAAAGGTAACGAAAGTATCCACAC,3.89,6.36,6.02,4.4,7.81,2.97,0.0782,4.73
CCTACTGGGCCACGAAAGGACATTGATTCAGTGA,1.2,0.593,1.01,-0.0534,-0.0708,1.94,0.069,-0.0244
CCTCGGAGGACAGAAGGTCAGAGCGGTCCGCTTT,3.61,3.59,3.6,0.0416,1.82,2.35,-0.136,0.0325
CCTACTTGGCCAAAGGTCATTGATTCCAATGCTC,4.5,5.37,4.64,2.06,6.05,3.3,1.25,2.51
GCTAGCTGGTCAGTAAAAGGTCACACACCGGTCG,4.99,5.88,4.93,0.376,5.62,3.34,1.36,1.37
CCTCGGAGGACAGAATGTCAGAGCTGTCCGCTTT,-0.0927,-0.321,0.175,-0.282,-0.66,-0.251,-0.615,-0.654
CCTACTGGGCCAAGGTCATTAATCAGTCAAAGCA,3.03,3.21,2.99,1.47,2.71,3.1,2.03,3.22

# From the supplement of paper PMC6555819
